Measured values as given in PubChem BioAssay (NCI).
The panel holds about 83,000 compounds, 20% with a hit somewhere; the sample as a whole holds those more often.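 Plates (96-well) were seeded with cells, treated with compound at one concentration, and incubated for 48 hours before percent growth was determined.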 Calls of active or inactive are those of the source. The calls were made as follows: active = growth percent below 10; inactive = the rest.

Columns and labels:
Experiment in all cases: NCI-60 one-dose screen, 48 h (100 = growth as untreated, 0 = no growth, -100 = all killed)
Settings in all cases: 10 µM unless noted
NCI-H23 lung = test system: NCI-H23 lung
NCI-H226 lung = test system: NCI-H226 lung
NCI-H322M lung = test system: NCI-H322M lung
HOP-62 NSCLC = test system: HOP-62 NSCLC
NCI-H460 lung = test system: NCI-H460 lung
HOP-92 NSCLC = test system: HOP-92 NSCLC
NCI-H522 lung = test system: NCI-H522 lung
A549/ATCC NSCLC = test system: A549/ATCC NSCLC
786-0 renal = test system: 786-0 renal
COLO 205 colon = test system: COLO 205 colon
DU-145 prostate = test system: DU-145 prostate
K-562 leukemia = test system: K-562 leukemia
MALME-3M melanoma = test system: MALME-3M melanoma
MDA-MB-231 breast = test system: MDA-MB-231 breast
RXF 393 renal = test system: RXF 393 renal
SF-268 CNS = test system: SF-268 CNS
SF-295 CNS = test system: SF-295 CNS
SF-539 CNS = test system: SF-539 CNS
UACC-257 melanoma = test system: UACC-257 melanoma
M14 melanoma = test system: M14 melanoma

Measured: growth

CCN1CCN(Cc2ccc(C(=O)Nc3cccc(Nc4ccc5c(OC)cccc5n4)c3)cc2C(F)(F)F)CC1
active: NCI-H23 lung -96.1% | NCI-H226 lung -85.8% | NCI-H322M lung -100% | HOP-62 NSCLC -63.5% | NCI-H460 lung -69% | HOP-92 NSCLC -75.1% | NCI-H522 lung -83.3% | A549/ATCC NSCLC -68% | 786-0 renal -73% | COLO 205 colon -67.5% | DU-145 prostate -57.9% | K-562 leukemia 0.423% | MALME-3M melanoma -94.8% | MDA-MB-231 breast -94% | RXF 393 renal -93.3% | SF-268 CNS -19.1% | SF-295 CNS -95.3% | SF-539 CNS -100% | UACC-257 melanoma -82.8% | M14 melanoma -74.8%

C=CC(=O)N1CCN(c2ccc3nc4c(nc3c2C(F)(F)F)C(=O)c2ncccc2C4=O)CC1
active: NCI-H23 lung -61.5% | NCI-H460 lung -34.3% | HOP-92 NSCLC -3.31% | NCI-H522 lung -8.31% | A549/ATCC NSCLC 2.38% | COLO 205 colon -22.8% | K-562 leukemia 3.62% | MALME-3M melanoma -97.9% | MDA-MB-231 breast -13.6% | SF-539 CNS -32.9% | UACC-257 melanoma -82.7% | M14 melanoma -59.9%
inactive: NCI-H226 lung 63.8% | NCI-H322M lung 10.2% | HOP-62 NSCLC 39.9% | 786-0 renal 22% | DU-145 prostate 23.6% | RXF 393 renal 44.1% | SF-268 CNS 21.3% | SF-295 CNS 28.8%

Nc1cc(-c2c[nH]c3ccc(Cl)cc23)nc2cc(-c3c[nH]c4ccccc34)nn12
active: NCI-H23 lung -56% | NCI-H322M lung 5.87% | HOP-62 NSCLC -48% | NCI-H460 lung -65.9% | HOP-92 NSCLC -22.8% | NCI-H522 lung -75% | A549/ATCC NSCLC -8.14% | 786-0 renal -52.1% | COLO 205 colon -86% | DU-145 prostate 8.69% | K-562 leukemia 6.27% | MALME-3M melanoma -68.2% | MDA-MB-231 breast -79.2% | RXF 393 renal -21.5% | SF-268 CNS 9.75% | SF-295 CNS -79.4% | SF-539 CNS -81.5% | UACC-257 melanoma -73.2% | M14 melanoma -25.8%
inactive: NCI-H226 lung 35.5%

Cc1nc(N)ncc1-c1ccc2ncnc(N3CCc4cc(F)c(Cl)cc43)c2c1
inactive: NCI-H23 lung 84.3% | NCI-H226 lung 73.7% | NCI-H322M lung 28.7% | HOP-62 NSCLC 72.8% | NCI-H460 lung 76.7% | HOP-92 NSCLC 13.6% | NCI-H522 lung 68.2% | A549/ATCC NSCLC 56.2% | 786-0 renal 39.1% | COLO 205 colon 81.5% | DU-145 prostate 47.3% | K-562 leukemia 61.7% | MALME-3M melanoma 91.9% | MDA-MB-231 breast 35.3% | RXF 393 renal 14.6% | SF-268 CNS 45.9% | SF-295 CNS 84.9% | SF-539 CNS 67% | UACC-257 melanoma 105% | M14 melanoma 102%

Cc1ccc2c(c1)/C(=C/C(=O)c1cc3ccccc3oc1=O)C(=O)N2
active: HOP-92 NSCLC -4.43% | NCI-H522 lung -94.4% | K-562 leukemia 6.62% | MALME-3M melanoma -27.8% | RXF 393 renal -41.2%
inactive: NCI-H23 lung 71.6% | NCI-H226 lung 51.8% | NCI-H322M lung 101% | HOP-62 NSCLC 89.4% | NCI-H460 lung 97% | A549/ATCC NSCLC 89.5% | 786-0 renal 74.7% | COLO 205 colon 30.4% | DU-145 prostate 83.9% | MDA-MB-231 breast 65.1% | SF-268 CNS 84.4% | SF-295 CNS 104% | SF-539 CNS 61.1% | UACC-257 melanoma 73.3% | M14 melanoma 37%

CN(C)CCOc1ccc(C(=O)C2[C@H](c3ccc(Cl)cc3)[C@@H](c3ccccc3)NC23C(=O)Nc2ccc(Cl)cc23)cc1 (stereo not given in full)
active: NCI-H23 lung -93.2% | NCI-H226 lung -82.3% | NCI-H322M lung -91.1% | HOP-62 NSCLC -82.6% | NCI-H460 lung -87.4% | HOP-92 NSCLC -89.9% | NCI-H522 lung -91.7% | A549/ATCC NSCLC -77.9% | 786-0 renal -94% | COLO 205 colon -76.9% | DU-145 prostate -80.3% | K-562 leukemia -76.1% | MALME-3M melanoma -87.8% | MDA-MB-231 breast -93.6% | RXF 393 renal -92% | SF-268 CNS -64% | SF-295 CNS -89.3% | SF-539 CNS -98.5% | UACC-257 melanoma -81.2% | M14 melanoma -90.1%

COc1cc(CNC(=O)C[C@H](C)CCC=C(C)C)ccc1OCc1cn(-c2ccccc2F)nn1
active: HOP-92 NSCLC 4.63%
inactive: NCI-H23 lung 68.3% | NCI-H226 lung 73.3% | NCI-H322M lung 92.7% | HOP-62 NSCLC 46.7% | NCI-H460 lung 89% | NCI-H522 lung 57.1% | A549/ATCC NSCLC 80.6% | 786-0 renal 43.6% | COLO 205 colon 112% | DU-145 prostate 102% | K-562 leukemia 81.6% | MALME-3M melanoma 78.3% | MDA-MB-231 breast 66.8% | RXF 393 renal 38.4% | SF-268 CNS 58.9% | SF-295 CNS 45.2% | SF-539 CNS 44.6% | UACC-257 melanoma 94% | M14 melanoma 94.8%

CC(=O)c1c2c(c3ccc4c5ccccc5ccc4n13)C(=O)c1ccccc1C2=O
active: MALME-3M melanoma -49.5%
inactive: NCI-H23 lung 68.4% | NCI-H226 lung 54.8% | NCI-H322M lung 92.9% | HOP-62 NSCLC 70.7% | NCI-H460 lung 28% | HOP-92 NSCLC 94.9% | NCI-H522 lung 91.9% | A549/ATCC NSCLC 84.1% | 786-0 renal 78.5% | COLO 205 colon 99.8% | DU-145 prostate 102% | K-562 leukemia 103% | MDA-MB-231 breast 77.3% | RXF 393 renal 59.6% | SF-268 CNS 98% | SF-295 CNS 92.5% | SF-539 CNS 77.6% | UACC-257 melanoma 97.5% | M14 melanoma 65.7%

COc1ccc(OC)c(Cn2cc(C#N)c(N)c2C(=O)c2ccc(Br)cc2)c1
inactive: NCI-H23 lung 54.4% | NCI-H226 lung 64.9% | NCI-H322M lung 85.8% | HOP-62 NSCLC 40.2% | NCI-H460 lung 41.8% | HOP-92 NSCLC 55.7% | A549/ATCC NSCLC 46.4% | 786-0 renal 63.9% | COLO 205 colon 30.4% | DU-145 prostate 79.1% | K-562 leukemia 15.2% | MALME-3M melanoma 42.6% | MDA-MB-231 breast 60.7% | RXF 393 renal 41.8% | SF-268 CNS 68.5% | SF-295 CNS 39.1% | SF-539 CNS 47.7% | UACC-257 melanoma 55.6% | M14 melanoma 33.8%
active: NCI-H522 lung -29%

O=C(c1cc2cc(OCCCN3CCC3)ccc2[nH]1)N1C[C@@H](CCl)c2c1cc(OCc1ccccc1)c1ccccc21
active: NCI-H23 lung -73.4% | NCI-H226 lung -4.57% | NCI-H322M lung -23.5% | HOP-62 NSCLC -44% | NCI-H460 lung -60.1% | HOP-92 NSCLC -18.7% | NCI-H522 lung -70.1% | A549/ATCC NSCLC -18.5% | 786-0 renal -86.1% | COLO 205 colon -84.5% | DU-145 prostate -29.5% | K-562 leukemia 0.535% | MALME-3M melanoma -73.9% | MDA-MB-231 breast -41.4% | RXF 393 renal -80.8% | SF-268 CNS 0.226% | SF-295 CNS -4.45% | SF-539 CNS -79.8% | UACC-257 melanoma -23.1% | M14 melanoma -79.3%

COc1ccc2[nH]cc(-c3cc(N)n4nc(-c5c[nH]c6ccccc56)cc4n3)c2c1
inactive: NCI-H226 lung 74.5% | NCI-H322M lung 18.3% | DU-145 prostate 42.6% | SF-268 CNS 80.4%
active: NCI-H23 lung -12.1% | HOP-62 NSCLC -45.2% | NCI-H460 lung -22.8% | HOP-92 NSCLC -1.68% | NCI-H522 lung -65.3% | A549/ATCC NSCLC 1.46% | 786-0 renal -88.3% | COLO 205 colon -82.5% | K-562 leukemia 3.51% | MALME-3M melanoma -93.4% | MDA-MB-231 breast -69.9% | RXF 393 renal -72.2% | SF-295 CNS -75.9% | SF-539 CNS -95.2% | UACC-257 melanoma -92.3% | M14 melanoma -58.6%

COc1ccc(N=Nc2c(N)nn3c(-c4ccc([N+](=O)[O-])cc4)ccnc23)cc1
inactive: NCI-H23 lung 105% | NCI-H226 lung 95.2% | NCI-H322M lung 107% | HOP-62 NSCLC 95.3% | NCI-H460 lung 105% | HOP-92 NSCLC 94.5% | NCI-H522 lung 91.6% | A549/ATCC NSCLC 104% | 786-0 renal 93% | COLO 205 colon 119% | DU-145 prostate 105% | K-562 leukemia 95.1% | MALME-3M melanoma 93% | MDA-MB-231 breast 98.5% | RXF 393 renal 109% | SF-268 CNS 98.8% | SF-295 CNS 97.5% | SF-539 CNS 99.2% | UACC-257 melanoma 97.3% | M14 melanoma 104%

N#Cc1c(NC(=O)N2CCOCC2)n(-c2ccc(OC(F)(F)F)cc2)c2cc(F)ccc12
inactive: NCI-H23 lung 90.7% | NCI-H226 lung 87.3% | NCI-H322M lung 108% | HOP-62 NSCLC 106% | NCI-H460 lung 94.5% | HOP-92 NSCLC 102% | NCI-H522 lung 78.8% | A549/ATCC NSCLC 86.3% | 786-0 renal 112% | COLO 205 colon 108% | DU-145 prostate 100% | MALME-3M melanoma 94.5% | MDA-MB-231 breast 73.7% | RXF 393 renal 95.2% | SF-268 CNS 114% | SF-295 CNS 87.7% | SF-539 CNS 87.7% | UACC-257 melanoma 102% | M14 melanoma 96.7%
active: K-562 leukemia 8.91%

Oc1ccc(Cl)c(Nc2ncnc3c2cnn3CC(Cl)c2ccc(Br)cc2)c1 (stereo not given)
active: HOP-92 NSCLC 8.3% | K-562 leukemia 1.88% | RXF 393 renal -8.51%
inactive: NCI-H23 lung 65.8% | NCI-H226 lung 84% | NCI-H322M lung 67% | HOP-62 NSCLC 58.1% | NCI-H460 lung 67.1% | NCI-H522 lung 52.6% | A549/ATCC NSCLC 53.9% | 786-0 renal 63.9% | COLO 205 colon 90.9% | DU-145 prostate 50.8% | MALME-3M melanoma 57.4% | MDA-MB-231 breast 26.4% | SF-268 CNS 26.7% | SF-295 CNS 60.3% | SF-539 CNS 29.1% | UACC-257 melanoma 80.1% | M14 melanoma 65.4%
